VDR inh: Inhibitors of the vitamin D receptor (VDR): qHTS. AID 504847, 2011. Vitamin D3 receptor (Homo sapiens), P11473. VDR-SRC2-3 peptide fluorescence polarization, 2 h. 400,000 compounds, 0.93% hits. Potency, µM, actives largely listed as inhibitors
Target sequence (P11473 whole entry, looked up): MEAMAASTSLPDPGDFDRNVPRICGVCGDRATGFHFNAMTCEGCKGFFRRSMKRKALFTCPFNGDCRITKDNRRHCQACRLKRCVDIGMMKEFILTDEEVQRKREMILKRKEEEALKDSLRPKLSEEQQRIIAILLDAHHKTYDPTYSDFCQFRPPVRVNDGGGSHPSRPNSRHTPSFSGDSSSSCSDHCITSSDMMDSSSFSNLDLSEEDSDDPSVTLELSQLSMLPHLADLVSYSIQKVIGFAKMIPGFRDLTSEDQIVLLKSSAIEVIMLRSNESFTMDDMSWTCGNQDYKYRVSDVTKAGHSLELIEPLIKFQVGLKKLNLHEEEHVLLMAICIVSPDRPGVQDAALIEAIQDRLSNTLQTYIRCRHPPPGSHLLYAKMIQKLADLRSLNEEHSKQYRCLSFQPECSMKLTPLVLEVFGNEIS
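Inhibition of the VDR/SRC2-3 peptide interaction is quantified by fluorescence polarization. Compounds (23 nl, pintool) incubate with the reagents for 2 hours at ambient room temperature.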
PLK1 PBD inh: qHTS for Inhibitors of PLK1-PDB (polo-like kinase 1 - polo-box domain): Primary Screen | Plk1 PBD binding of FITC phosphopeptide, fluorescence polarization | Potency, µM, hits mostly inhibitors | AID 720504, 2013 | 360,000 compounds, 2.8% hits | Serine/threonine-protein kinase PLK1 (Homo sapiens), P53350; also: series mostly up to about 57 µM; nearly all actives have a fitted effect of over 65% in size
KAT2A inh: qHTS Assay for Inhibitors of GCN5L2; Potency, µM (titrated, usually from 58.9 µM), usual class: inhibitors; 390,000 compounds, 0.21% hits; Histone acetyltransferase KAT2A (Homo sapiens), Q92830; GCN5L2 HAT assay, ThioGlo1 CoA-SH fluorescence
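qHTS, 1536-well. 20nM enzyme, pH 7.5 HEPES/EDTA/Tween-20 buffer; 15 min compound preinc., RT. Start: 75uM H3(1-25), 70uM AcCoA, 50uM ThioGlo1. Read Ex340/Em540 at t=0 (autofluorescence flag) and t=20 min.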
12-LOX inh: Primary qHTS assay for inhibitors of human arachidonate 12S-lipoxygenase (ALOX12): Round 2; 580,000 compounds, 1.1% hits; purified 12hLO, xylenol orange hydroperoxide absorbance; AID 1671190, 2021; Potency, µM (titrated, usually from 108 µM), actives largely listed as inhibitors
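Hydroperoxide product was detected by ferrous iron/xylenol orange as the 573 to 405 nm absorbance ratio. Arachidonic acid at 40 uM (final) was turned over for 30 min at room temperature by 150 nM human 12hLO, pH 7.0 Hepes buffer, after 15 min compound preincubation.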
Each line names hits and unclear results; the compound was inactive in the other large screens; ! = not active in a repeat. Sampled rows, rich in hits. Any-hit rate of the full collection: about 3%. Calls follow the shape of the dose curve; as a rule, active = well fitted curve in the direction sought with a large enough effect; inconclusive = small, poorly fitted or top-dose-only effect, or another doubt; inactive = no such curve, though single readings can be large; an effect the other way counts as inactive or inconclusive.

COc1cccc(NC(=O)CC2Sc3ccccc3NC2=O)c1 (stereo not given)	none (no result: VDR inh, PLK1 PBD inh, KAT2A inh)
COCCCNC(=O)c1nc(-c2cccc3[nH]ccc23)no1	none (no result: VDR inh, PLK1 PBD inh, KAT2A inh)
COc1ccc(CNC(=O)COC(=O)c2ccc(OCc3c(C)noc3C)cc2)cc1OC	VDR inh inconclusive, PLK1 PBD inh 30µM
O=C(NC(c1ccc(F)cc1)c1ccc2ccccc2n1)C1CCN(Cc2ccc3ccccc3n2)CC1 (stereo not given)	12-LOX inh 16µM (no result: VDR inh, KAT2A inh)
COc1ccc(NC(=O)CN(C)C(=O)c2cccc(-n3cccc3)c2)cc1	PLK1 PBD inh inconclusive, KAT2A inh inconclusive
CCOC(=O)c1cc2c(=O)n3ccccc3nc2n(Cc2ccco2)c1=NC(=O)c1ccccc1OC	VDR inh 56µM!, 12-LOX inh inconclusive
O=C(NC(NC(=S)Nc1ccccc1C(=O)O)C(Cl)(Cl)Cl)c1ccccc1 (stereo not given)	VDR inh 79µM, PLK1 PBD inh 6µM (no result: 12-LOX inh)
CCN(CC)S(=O)(=O)c1ccc(NN)nc1	VDR inh inconclusive, PLK1 PBD inh 24µM, 12-LOX inh inconclusive
CCS(=O)(=O)c1ncc(Cl)c(C(=O)NCc2ccccc2)n1	none (no result: PLK1 PBD inh)
Cc1ccc(NC(=O)CN(C)C(=O)CSc2ccccc2F)cc1	PLK1 PBD inh 21µM, 12-LOX inh inconclusive
COCc1nnc(NC(=O)COc2ccc3c(c2)OCO3)s1	PLK1 PBD inh 17µM, 12-LOX inh inconclusive
COc1ccc(-c2csc(NC(=O)Cc3ccccc3)n2)cc1OC	none
CSc1ccc(CN2CCC(Cc3ccccc3)CC2)cc1	12-LOX inh 1.6µM
CCN(CC)C(=O)CSc1nnc2nnc3cc(OC)ccc3n12	PLK1 PBD inh 24µM, 12-LOX inh inconclusive
Cc1cc(C(=O)Nc2sc3c(c2C#N)CCCC3)no1	PLK1 PBD inh 27µM, 12-LOX inh 35µM
Cc1cc(=O)oc(C)c1C(=O)Nc1cc(C(F)(F)F)cc(C(F)(F)F)c1	none (no result: VDR inh, PLK1 PBD inh, KAT2A inh)
COC(=O)c1c(-c2ccc(S(C)(=O)=O)cc2)sc2cc(OC)ccc12	PLK1 PBD inh inconclusive, KAT2A inh inconclusive
COc1cc(C)c(/C=C/C(C)=C/C=C/C(C)=C/C(=O)O)c(C)c1C	VDR inh 45µM!, PLK1 PBD inh 30µM, KAT2A inh 25µM, 12-LOX inh inconclusive
COC(=O)c1ccc(-c2ccc(C(=O)O)cc2)cc1	none (no result: VDR inh, PLK1 PBD inh, KAT2A inh)
COC(=O)C1=C(C)Nc2ccc(C)cc2S1	VDR inh 71µM, PLK1 PBD inh inconclusive, 12-LOX inh inconclusive
CN(CC(=O)NC(C)(C)C)C(=O)c1cc2ccc(Br)cc2[nH]1	none (no result: VDR inh, PLK1 PBD inh, KAT2A inh)
S=C(NCCc1ccccc1)Nc1ncccn1	PLK1 PBD inh inconclusive, 12-LOX inh inconclusive (no result: KAT2A inh)
O=C(O)c1c2c(nc3ccc(S(=O)(=O)N4CCC(C(=O)NCc5ccc(Cl)cc5)CC4)cc13)CCCC2	12-LOX inh 25µM
Cc1ccc(C(CNC(=O)c2cc(=O)c3cc(Cl)ccc3o2)N2CCN(C)CC2)o1 (stereo not given)	none (no result: VDR inh, PLK1 PBD inh, KAT2A inh)
O=C(NCCc1ccccc1)c1nnc(CS(=O)(=O)c2ccccc2)o1	KAT2A inh 4.5µM
Cc1noc(C)c1-c1nc(Nc2ccc(F)cc2)c2ccccc2n1	KAT2A inh inconclusive, 12-LOX inh 22µM (no result: PLK1 PBD inh)
Cc1ccc(NC(=O)c2ccccc2NCC(=O)N2CC(=O)Nc3ccccc32)cc1	none (no result: VDR inh, PLK1 PBD inh, KAT2A inh)
COc1cc(C(=O)Nc2ccc3c(c2)nc2n3CCN(C(C)C)C2)cc(OC)c1OC	none (no result: VDR inh, PLK1 PBD inh, KAT2A inh)
Cc1cccc(CNc2ncnc3ccc(-c4cccc(C)c4)cc23)c1	none (no result: VDR inh, PLK1 PBD inh, 12-LOX inh)
CC(C)CCNC(=O)NC(=O)COC(=O)Cc1c[nH]c2ccccc12	none (no result: VDR inh, PLK1 PBD inh, KAT2A inh)
CCCCCCCCCC=O	none (no result: VDR inh, PLK1 PBD inh, KAT2A inh)
CC(=O)Nc1ccc(NC(=S)NC(NC(=O)c2ccc(C)cc2)C(Cl)(Cl)Cl)cc1 (stereo not given)	12-LOX inh 32µM (no result: VDR inh, PLK1 PBD inh, KAT2A inh)
CN(C)CCCN(C(=O)COc1ccc(Cl)cc1)c1nc2c(F)cccc2s1	12-LOX inh 40µM!
O=C1c2ccccc2NC(c2cnn(-c3ccccc3)n2)N1c1ccc2c(c1)OCO2 (stereo not given)	none (no result: VDR inh, PLK1 PBD inh, KAT2A inh)
COC(=O)C1=C(C)OC(N)=C(C#N)C1c1ccc(-c2ccccc2)cc1 (stereo not given)	12-LOX inh 35µM (no result: VDR inh, PLK1 PBD inh, KAT2A inh)
CC(C(=O)NC1C=CS(=O)(=O)C1)N1C(=O)/C(=C/c2ccc(Cl)cc2)SC1=S (stereo not given)	VDR inh inconclusive, PLK1 PBD inh inconclusive, 12-LOX inh 40µM
Cc1cc(C)c(-n2[nH]nnc2=S)c(C)c1	PLK1 PBD inh 30µM, 12-LOX inh 11µM
O=C(NNc1nc(=O)c2cccnc2s1)c1ccccc1O	PLK1 PBD inh 27µM
O=[N+]([O-])c1cnc(NS(=O)(=O)c2ccccc2[N+](=O)[O-])s1	12-LOX inh 40µM (no result: VDR inh, PLK1 PBD inh, KAT2A inh)
Cc1ccc(N=Cc2nc(-c3ccco3)oc2O)cc1	12-LOX inh inconclusive
CCCCCCCCC(=O)OCC	none (no result: VDR inh, PLK1 PBD inh, KAT2A inh)
CCOc1ccc(/C=C/c2[nH]c(=O)[nH]c(=O)c2[N+](=O)[O-])cc1	VDR inh inconclusive
NC(=O)NOCc1ccc(F)cc1Cl	none
Cc1ccc(-c2cc(-c3ccccc3)[nH]c(=S)c2C#N)cc1	PLK1 PBD inh inconclusive
CC(C)(C)c1ccc(S(=O)(=O)/N=C2\C=C(NS(=O)(=O)c3ccccc3)C(=O)c3ccccc32)cc1	VDR inh inconclusive, PLK1 PBD inh 13µM, KAT2A inh inconclusive, 12-LOX inh 25µM
Cc1ccc(S(=O)(=O)NC(=O)c2ccc(-c3ccc(C)c4ccccc34)o2)cc1	VDR inh 79µM, PLK1 PBD inh 27µM, 12-LOX inh 35µM
C=CCNc1nc(-c2ccc(O)c(C(N)=O)c2)cs1	VDR inh inconclusive, PLK1 PBD inh 3µM
Cc1[nH][nH]c(=O)c1C(c1ccc(-c2ccc(F)cc2)o1)c1c(C)[nH][nH]c1=O	VDR inh 32µM, PLK1 PBD inh 24µM, 12-LOX inh inconclusive
Cc1nn(-c2ccccc2)c(Cl)c1C1C(C#N)=C(N)Oc2c1c(C)nn2-c1ccccc1 (stereo not given)	none (no result: 12-LOX inh)
COc1ccc2c(C)c(CCC(=O)Nc3ccccc3OC)c(=O)oc2c1	none (no result: VDR inh, PLK1 PBD inh, KAT2A inh)
Cc1[nH][nH]c(=O)c1C(c1ccc(-c2ccc(Cl)c(Cl)c2)o1)c1c(C)[nH][nH]c1=O	VDR inh 79µM, PLK1 PBD inh 15µM, 12-LOX inh inconclusive
COc1cc(NCCCCC(C)N)c2nccc(C)c2c1 (stereo not given)	12-LOX inh inconclusive (no result: VDR inh, KAT2A inh)
Cc1cnc(CNc2cc(-c3ccoc3)ncn2)cn1	VDR inh 45µM, 12-LOX inh inconclusive (no result: PLK1 PBD inh)
O=C(/C=C/c1ccccc1Cl)c1ccc(O)cc1	VDR inh inconclusive, 12-LOX inh inconclusive
N#C/C(=C\c1ccc(OCc2ccccc2)cc1)C(=O)Nc1ccc(C(=O)O)cc1	PLK1 PBD inh 21µM
O=C(Nc1ccc(Br)cc1F)c1ccc2nsnc2c1	VDR inh inconclusive, PLK1 PBD inh 5.3µM
CC1=C2C(=O)CC(c3ccc(Cl)cc3)CC2=Nc2ccccc2N1 (stereo not given)	none (no result: VDR inh, PLK1 PBD inh, KAT2A inh)
CCOc1ccccc1CN1CCC(N2CCOCC2)CC1	PLK1 PBD inh 38µM, KAT2A inh inconclusive, 12-LOX inh inconclusive
CC(C)Cc1ccc(C(NC(=O)CC2(C(=O)O)CCCC2)c2cccs2)cc1 (stereo not given)	none (no result: VDR inh, PLK1 PBD inh, KAT2A inh)
